Gli-Sufu antag: Gli-Sufu pathway antagonism; Sufu-KO-LIGHT fibroblasts, Gli luciferase reporter luminescence; inhibition, % at 5 µM; hit rate 0.74% among 340,000; AID 588413;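 active = inhibition above about 55%, limit read from the data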;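 also: 0% = DMSO-treated cells and 100% = wells with medium but no cells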
Mdm2 MdmX PPI: human Mdm2/MdmX binding inhibition. O15151+Q00987. SaOS-2 split-luciferase Mdm2/MdmX complementation, luminescence. inhibition, % at 8 µM. hit rate 3% among 330,000. AID 485346;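 active = inhibition of at least 50% at 8 µM in the primary screen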
Target sequence (O15151 whole entry, looked up): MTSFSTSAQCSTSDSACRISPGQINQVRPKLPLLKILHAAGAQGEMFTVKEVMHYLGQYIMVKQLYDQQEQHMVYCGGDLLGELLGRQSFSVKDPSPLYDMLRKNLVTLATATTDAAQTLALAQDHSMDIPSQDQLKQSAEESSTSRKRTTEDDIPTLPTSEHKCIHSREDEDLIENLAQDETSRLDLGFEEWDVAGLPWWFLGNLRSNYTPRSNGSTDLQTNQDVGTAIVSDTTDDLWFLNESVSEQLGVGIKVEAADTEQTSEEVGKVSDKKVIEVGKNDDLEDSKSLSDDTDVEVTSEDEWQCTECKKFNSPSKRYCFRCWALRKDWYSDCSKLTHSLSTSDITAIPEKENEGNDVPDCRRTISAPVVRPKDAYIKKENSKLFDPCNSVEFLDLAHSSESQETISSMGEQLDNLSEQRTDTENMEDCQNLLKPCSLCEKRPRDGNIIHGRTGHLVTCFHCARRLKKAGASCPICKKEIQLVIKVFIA
Target sequence (Q00987 whole entry, looked up): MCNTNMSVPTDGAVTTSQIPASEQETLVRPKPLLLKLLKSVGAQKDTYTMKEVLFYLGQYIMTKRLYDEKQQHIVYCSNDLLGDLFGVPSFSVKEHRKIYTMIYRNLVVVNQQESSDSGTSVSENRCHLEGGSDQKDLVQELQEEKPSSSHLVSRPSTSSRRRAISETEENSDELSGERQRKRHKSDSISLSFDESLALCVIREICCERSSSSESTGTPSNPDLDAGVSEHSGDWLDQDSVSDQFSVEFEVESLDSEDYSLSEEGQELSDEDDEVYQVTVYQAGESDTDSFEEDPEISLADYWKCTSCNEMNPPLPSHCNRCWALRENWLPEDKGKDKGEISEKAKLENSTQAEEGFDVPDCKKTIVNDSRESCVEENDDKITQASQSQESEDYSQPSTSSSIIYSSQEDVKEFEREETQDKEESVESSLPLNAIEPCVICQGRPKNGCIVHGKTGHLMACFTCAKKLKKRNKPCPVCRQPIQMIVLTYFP
CSC inhib: cancer stem cell inhibition | cancer stem cell-like cells viability, luminescence | inhibition, % at 7.5 µM | hit rate 1.1% among 300,000; in the data active = inhibition above about 75%; inconclusive = no clear call, values can overlap the other calls; tested in HMLE shEcad cells
PAX8 reporter: PAX8 transcriptional activity inhibition | RMG-I TPO-luciferase reporter, SteadyGlo, 24 h | inhibition, % at 12.6 µM | hit rate 1.2% among 360,000 | AID 652154;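 active = mean replicate inhibition at least 60% with every replicate also reaching 60%; inconclusive = only one of the two criteria is met; inactive = mean below 60% and not all replicates reaching 60%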;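 also: luciferase light reporting Pax8 driven TPO promoter activity; plate controls were median of neutral control wells for no effect and mitoxantrone controls for full effect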
Beta cell apopt: beta cell apoptosis inhibition; INS-1E cytokine-induced death, ATP luminescence, 48 h; percent of positive-control rescue, neutral wells zero; protection from apoptosis, % (test concentration not listed); hit rate 0.8% among 300,000; AID 435005;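 active = Every replicate reaches about 75%, or at least half do and their mean reaches it too, limit read from the data; inconclusive = At least half of replicates reach the limit but their mean does not; inactive = Under half of replicates reach the limit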;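 also: 0% = cytokine-treated negative control wells and 100% = positive control rescue; higher means more ATP so stronger rescue from cytokine killing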
Shn3 inh set2: Schnurri-3 reporter inhibition in Clone20 osteoblasts; Clone20 osteoblast Shn3 3'UTR firefly luciferase, 24 h; inhibition, % at 12.5 µM; hit rate 0.52% among 360,000; AID 588674;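 active = mean inhibition of at least 75% with every replicate also reaching 75%; inconclusive = mean inhibition at least 75% but some replicate below; inactive = mean inhibition below 75%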;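 also: 0% = median of neutral control wells and 100% = pilot-screen positive control compound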
Gli-Sufu confirm: confirmation of Gli-SUFU pathway antagonists; shares compounds with Gli-Sufu antag; Sufu-KO-LIGHT cells, Gli luciferase reporter, luminescence; inhibition, % at 5 µM; hit rate 40% among 2,500; AID 602428;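 active = mean inhibition at 5 µM reaching about 45%, limit read from the data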;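 also: plate controls were DMSO-treated cells for no effect and wells lacking cells for full effect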
SufuKO cytotox: counter-screen for Gli-SUFU antagonists: cytotoxicity | shares compounds with Gli-Sufu antag | Sufu-KO-LIGHT cells cytotoxicity, ATP luminescence | cytotoxicity, % at 5 µM | hit rate 32% among 2,500;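 active = mean cytotoxicity at 5 µM above about 25%, limit read from the data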;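 also: cells exposed to compound overnight for roughly 16 to 18 hours; plate controls were DMSO wells with cells for no effect and medium without cells for full effect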
Wnt3a cs: counter-screen for Gli-SUFU antagonists: Wnt3a reporter inhibition. shares compounds with Gli-Sufu antag. Wnt-LIGHT cells, Wnt3a-driven luciferase reporter, luminescence. inhibition, % at 6.25 µM. hit rate 20% among 2,500. AID 651995;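 active = mean inhibition above about 25%, limit read from the data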
An asterisk follows results filed as active; ? = inconclusive; nt = not tested or not shown. The list is not random: actives were taken first. Their share in the collection is about 4%.

SMILES	Gli-Sufu antag	Mdm2 MdmX PPI	CSC inhib	PAX8 reporter	Beta cell apopt	Shn3 inh set2	Gli-Sufu confirm	SufuKO cytotox	Wnt3a cs
O=C(C[C@@H]1CC[C@@H]2[C@H](COC[C@@H](O)CN2C(=O)c2ccccc2)O1)N1CCOCC1	nt	nt	nt	2	nt	nt	nt	nt	nt
CC(SC1=NCCS1)C(=O)Nc1nnc(-c2ccc(F)cc2)s1 (stereo not drawn)	-6	-19	31	-19	-1	-15	nt	nt	nt
O=C1N/C(=C\c2ccc(O)cc2)C(O)=C1C=NCc1ccccc1	71*	10	51	-12	-3	15	47*	19	11
CNC[C@@H]1Oc2ccc(NS(=O)(=O)c3ccc(Cl)cc3)cc2CC(=O)N([C@H](C)CO)C[C@H]1C	nt	nt	nt	0	nt	nt	nt	nt	nt
CC(=O)c1c(C)[nH]c(C(=O)OCCCCN2C(=O)c3ccccc3C2=O)c1C	68*	29	-1	25	104*	25	66*	32*	16
O=C(Cc1ccccn1)NCC[C@H]1CC[C@@H](NS(=O)(=O)c2ccccc2)[C@H](CO)O1	nt	nt	nt	-12	nt	nt	nt	nt	nt
C[C@@H]1CN([C@@H](C)CO)C(=O)c2cc(C3=CCCCC3)cnc2O[C@@H]1CN(C)C(=O)Nc1ccc(F)cc1	nt	nt	nt	12	nt	nt	nt	nt	nt
COCc1cn(CC[C@H]2CC[C@@H](NC(=O)CCN3CCCCC3)[C@@H](CO)O2)nn1	nt	nt	nt	-4	nt	nt	nt	nt	nt
Cc1nc2ccccn2c1C(=O)NNS(=O)(=O)c1ccc(C(C)(C)C)cc1	51	-5	-10	24	32	81	48*	27*	6
Cc1cccc(N2CN(Cc3cccnc3)CNC2=S)c1C	55*	-1	-9	-29	-4	-5	29	-4	-6
COCC(=O)Nc1ccc2c(c1)C(=O)N(C)C[C@H](OC)[C@H](C)CN(Cc1ccccc1F)[C@H](C)CO2	nt	nt	nt	-11	nt	nt	nt	nt	nt
CC(C)(C)n1nnnc1C(c1ccc2ncccc2c1)N1CCC(O)CC1 (stereo not drawn)	63*	2	-4	15	-2	-9	9	11	8
CCOC(=O)Nc1ccc2c(c1)N(C(=O)CN1CCN(CCO)CC1)c1ccccc1CC2	7	31	-5	15	nt	12	nt	nt	nt
COc1ccccc1N1CCN(C(=O)c2cc3sccc3n2C)CC1	92*	34	4	25	-8	6	8	-6	-17
O=C(NCCNc1ccnc2cc(Cl)ccc12)c1ccccc1F	67*	12	-8	4	-3	80	50*	17	-22
O=C(Nc1cccc(C(F)(F)F)c1)C1CCN(S(=O)(=O)c2ccc(N3CCCC3=O)cc2)CC1	53	28	10	10	40	80	58*	24	-9
Cn1c(N)c(C(=O)COC(=O)C2(c3cccc(F)c3)CCCC2)c(=O)n(C)c1=O	99*	-6	-15	nt	-5	-7	15	2	-7
COc1ccc(NC(=O)N(C)C[C@@H]2Oc3ccc(NS(=O)(=O)c4ccc(C)cc4)cc3C(=O)N([C@@H](C)CO)C[C@H]2C)cc1	nt	nt	nt	6	nt	nt	nt	nt	nt
CCCCCCC[N+](CC)(CC)CCCCc1ccc(Cl)cc1	85*	36	7	87*	114*	?	88*	26*	10
CCOCCCNC(=O)C(NC(=O)c1ccc(NC(C)=O)cc1)c1ccc(C)cc1 (stereo not drawn)	96*	-25	-7	9	-6	-19	14	1	4
C[C@H](NC(=O)c1nc[nH]c1C(=O)N[C@@H](CCCCNC(=O)OC(C)(C)C)C(=O)OC(C)(C)C)C(=O)OC(C)(C)C	34	20	-4	1	6	0	nt	nt	nt
COc1ccccc1NC(=O)N1CCCC1C(=O)NCC1CCCO1 (stereo not drawn)	50	3	4	-2	1	1	25	9	-7
O=C(Nc1ccc(Cl)c(-c2nc3ccccc3[nH]2)c1)c1ccc2c(c1)OCO2	nt	6	0	5	2	19	nt	nt	nt
O=C(NC1CCN(Cc2ccccc2)CC1)c1ccc(S(=O)(=O)NCc2ccco2)cc1	54	2	2	35	8	39	20	24	-12
COc1ccccc1NC(=O)N1C[C@H]2[C@@H](c3ccccc31)[C@@H](CO)N2C(=O)C1CC1	nt	nt	nt	5	nt	nt	nt	nt	nt
SMILES	Gli-Sufu antag	Mdm2 MdmX PPI	CSC inhib	PAX8 reporter	Beta cell apopt	Shn3 inh set2	Gli-Sufu confirm	SufuKO cytotox	Wnt3a cs
C[C@H]1CN([C@@H](C)CO)C(=O)c2cccc(NS(C)(=O)=O)c2O[C@@H]1CN(C)C	nt	nt	nt	-22	nt	nt	nt	nt	nt
C/C(=N\Nc1ccc2nncn2n1)c1ccc(Br)s1	62*	19	-3	20	3	-19	29	25	-4
CC12CCC(=O)C=C1CCC1C2CCC2(C)C(c3csc(N)n3)CCC12 (stereo not drawn)	58*	nt	nt	30	nt	75	62*	40*	46*
O=C(C[C@@H]1C=C[C@@H](NS(=O)(=O)c2ccc(F)cc2)[C@H](CO)O1)NC1CCCCC1	nt	nt	nt	-38	nt	nt	nt	nt	nt
CCOC(=O)c1ccc(NC(=O)Nc2ccc(OC)c(OC)c2)cc1	61*	12	-10	-7	2	-5	24	8	-9
Cc1nc2ccccn2c1C(=O)NC1CCCc2ccccc21 (stereo not drawn)	56*	20	-2	15	41	82	32	4	11
O=C(NCCc1nc2ccccc2[nH]1)c1ccc(Cl)c([N+](=O)[O-])c1	5	6	-1	23	0	9	nt	nt	nt
COc1cc(CNc2ccc(O)cc2)cc(Br)c1OCc1ccccc1	6	1	59	-1	29	18	nt	nt	nt
C[C@H]1CN([C@@H](C)CO)C(=O)c2cc(C#CC3CCCCC3)cnc2O[C@@H]1CN(C)C(=O)c1ccncc1	nt	nt	nt	12	nt	nt	nt	nt	nt
CN(C)CCCNC(=O)C[C@@H]1CC[C@@H]2[C@H](COC[C@@H](O)CN2S(=O)(=O)c2ccc(Cl)cc2)O1	nt	nt	nt	-13	nt	nt	nt	nt	nt
Cc1ccc(S(=O)(=O)N[C@H]2CC[C@H](CC(=O)N3CCN(c4ccccc4)CC3)O[C@@H]2CO)cc1	nt	nt	nt	11	nt	nt	nt	nt	nt

Source: PubChem (several laboratories)
